Compound activity: PubChem BioAssay, National Center for Advancing Translational Sciences (NCATS)
Luc counter – Counterscreen for Luciferase (Kinase-Glo TM) Inhibition | Potency, µM (titrated, usually from 38.3 µM), without a hit: at the highest dose activity change, negative = inhibition, actives largely listed as inhibitors | Kinase-Glo luciferase, ATP luminescence, 8 min | Luciferin 4-monooxygenase (Photuris pensylvanica), Q27757 | 200,000 compounds, 0.28% hits; further: on the % scale 0 is the no-effect control and ±100 the full control effect; nearly all actives have a fitted effect of over 60% in size
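Light output from Kinase-Glo luciferase with luciferin and 10 uM ATP in 50 mM imidazole pH 7.2, KCl, MgCl2, Tween 20, BSA; compound pin-delivered, 8-min ambient incubation, then luminescence read.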
ELG1 genotox – qHTS screen for small molecules that induce genotoxicity in human embryonic kidney (HEK293T) cells expressing luciferase-tagged ELG1; HEK293T ELG1-luciferase reporter, luminescence, 16 h; Potency, µM (top dose mostly 46 µM), inactives show at the highest dose activity change, positive = activation, hits mostly activators; 330,000 compounds, 1.3% hits; AID 504466, 2011; further: % of control where 0% means no effect; nearly all actives have a fitted effect of over 60% in size
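Reporter readout depends on ELG1 protein level, which increases with genetic stress. After 16 hr compound exposure at 37 °C, luciferase activity was quantified using ONE-Glo.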
Rab9 promoter act – qHTS Assay for Rab9 Promoter Activators; Huh7 Rab9 promoter-luciferase reporter, luminescence, 24 h; Potency, µM (highest dose often 9.22 µM), inactives show top-dose activation, negative = inhibition, most hits filed as activators; 320,000 compounds, 2.8% hits; further: % of control where 0% means no effect; nearly all actives have a fitted effect of over 60% in size
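Cells were plated at 1500 per well in reduced-serum medium with 10% FBS and left 2 h. Compound in DMSO was then added for 24 h at 37 °C. Reporter signal was read by luminescence after 10 min with luciferase detection reagent.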
SMN2 splice enh – qHTS Assay for Enhancers of SMN2 Splice Variant Expression | HEK293 SMN2-luciferase splicing reporter, luminescence, 30-36 h | Potency, µM (titrated, usually from 46.1 µM), without a hit: at the highest dose activity change, positive = activation, hits mostly activators | 210,000 compounds, 2.8% hits | AID 1458, 2008; further: % of control where 0% means no effect; nearly all actives have a fitted effect of over 55% in size
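qHTS luciferase splicing reporter: luminescence rises when SMN2 exon 7 is included in transfected HEK293 cells. Compound exposure lasted 30-36 h at 37C, with 4.5 mM final sodium butyrate as control, followed by a ONE-Glo read.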
FLuc counter – qHTS profiling assay for firefly luciferase inhibitor/activator using purifed enzyme and Km concentrations of substrates (counterscreen for miR-21 project); Luciferin 4-monooxygenase (Photinus pyralis), P08659; purified FLuc, Km substrates, luminescence inhibition; Potency, µM (top dose mostly 57.5 µM), without a hit: top-dose activity change, negative = inhibition, most hits filed as inhibitors; 360,000 compounds, 6.9% hits; AID 588342, 2011;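 further: plate controls were vehicle for no effect and reference inhibitor for full effect; nearly all actives have a fitted effect of over 55% in size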
Target sequence (P08659 whole entry, looked up): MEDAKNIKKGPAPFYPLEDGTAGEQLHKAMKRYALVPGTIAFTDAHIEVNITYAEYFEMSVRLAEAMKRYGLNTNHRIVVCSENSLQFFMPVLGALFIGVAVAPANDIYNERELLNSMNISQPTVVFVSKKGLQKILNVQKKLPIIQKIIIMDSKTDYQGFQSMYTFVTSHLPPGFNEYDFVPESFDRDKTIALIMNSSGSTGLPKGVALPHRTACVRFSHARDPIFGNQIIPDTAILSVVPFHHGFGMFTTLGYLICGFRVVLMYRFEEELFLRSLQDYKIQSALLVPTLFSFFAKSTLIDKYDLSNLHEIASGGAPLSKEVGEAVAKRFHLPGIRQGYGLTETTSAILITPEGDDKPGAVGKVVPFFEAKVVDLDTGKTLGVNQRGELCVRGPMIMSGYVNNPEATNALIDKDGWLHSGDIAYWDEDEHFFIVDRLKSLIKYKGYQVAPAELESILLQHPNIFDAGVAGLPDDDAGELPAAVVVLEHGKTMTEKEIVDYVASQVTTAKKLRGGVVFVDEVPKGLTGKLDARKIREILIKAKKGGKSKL
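Purified P. pyralis luciferase, 10 nM final, with Km-level 10 uM D-luciferin and 10 uM ATP in 50 mM Tris acetate pH 7.5, 10 mM Mg acetate, 0.01% Tween-20, 0.05% BSA; 6-point qHTS titration about 60 µM downward; luminescence read.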
NPC1 promoter act – qHTS Assay for NPC1 Promoter Activators; Huh7 NPC1 promoter luciferase reporter, 24 h; Potency, µM (titrated, usually from 9.22 µM), for inactives: at the top dose activation, most hits filed as activators; 320,000 compounds, 2.4% hits; AID 485313, 2010; further: % of control where 0% means no effect; nearly all actives have a fitted effect of over 60% in size
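Huh7 cells stably carrying NPC1 promoter–luciferase, plated in Opti-MEM with 10% FBS for 2 h, were exposed to compound in DMSO for 24 h at 37 °C; luciferase reagent was added for 10 min and luminescence read.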
Starred values were filed as active, the others as inactive; ? = inconclusive; . = not tested or not shown. In the library only some 7.5% were active in any assay of this set; here they are far more common. The call rests on the fitted dose curve; in most records, active means well fitted curve in the direction sought with a large enough effect; inconclusive means small, poorly fitted or top-dose-only effect, or another doubt; inactive means no such curve, though single readings can be large; an effect the other way counts as inactive or inconclusive. Potency means the concentration at half of the fitted maximal effect.

SMILES	Luc counter	ELG1 genotox	Rab9 promoter act	SMN2 splice enh	FLuc counter	NPC1 promoter act
Cc1ccc(C2=CSC3=NNC4(CCCCC4)NN23)cc1	1%	15%	4.5µM*	-17%	11µM*	-14%
COc1ccc(/C=N/NC(=O)c2cccc(NC(=O)c3ccc(Cl)cc3)c2)c(OC)c1	0%	3%	?	?	2.7µM*	24%
COc1ccc2cc3cc(C(=O)Nc4cc(C)c(Cl)cc4OC)oc3nc2c1	.	.	.	?	2%	.
Cc1ccc(-c2cnc(SCC(=O)N3CCCc4ccccc43)n2C)cc1	-6%	0%	-5%	-9%	19µM*	-4%
Cc1oc2ccc(O)c(CN3CCN(C)CC3)c2c1C(=O)Nc1ccccc1	.	.	.	8%	-3%	.
Cc1ccc(/C=N/Nc2cccc(C(=O)O)c2)s1	2%	?	0.089µM*	0.25µM*	0.95µM*	0.089µM*
O=C(Nc1cccc(-c2cn3ccccc3n2)c1)c1cnccn1	-5%	-2%	29%	?	12µM*	25%
COc1cc(SC)ccc1C(=O)Nc1ccc(C)cc1	-3%	?	3.5µM*	.	1.9µM*	?
Nc1nc(-c2ccc3c(c2)NC(=O)CO3)cs1	5%	?	3%	-39%	-10%	-1%
CC(C)c1ccc(/C=C2\SC(=O)N(CC(=O)NC3C=CS(=O)(=O)C3)C2=O)cc1 (stereo not drawn)	.	5%	23%	.	1.2µM*	26%
COc1cc(C(=O)N2CCc3c([nH]c4ccccc34)C2c2ccc(C)cc2)cc(OC)c1OC (stereo not drawn)	.	.	.	.	-4%	.
O=C(CNC(=S)NC(=O)c1ccco1)c1ccccc1	-7%	16%	23%	2%	12µM*	?
CCCCCCCN[C@H]1CCC[C@@H]1CCCCCCC(=O)O	-1%	.	.	28%	.	.
